Results published in PubChem BioAssay AID1159580 (chemical genetic matrix, 2015).
Among all 5,500 compounds or so, about 2,000 (36%) were called active. About 18% were inconclusive and are not listed. Cut-off read from the data, not from the text of the source: active = normalized growth mostly below about 0.91 (no sharp cut-off); inconclusive = no clear call, values can overlap the other calls; inactive = mostly above about 0.92. The list shows a part of the results.

Assay: chemical genetic growth profiling, strain panel (AID 1159580);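 note: tested at 20 µM; growth read once vehicle control cultures reached saturation at 30 °C; 1 = growth at the plate median or of vehicle wells; lower values mean less growth of the strain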
Conditions: S. cerevisiae deletion strains, growth OD

Measured: normalized growth

CC(=O)O[C@@H]1CC2C(C)(C)CCC(=O)[C@]2(C)C2CC[C@@]3(C)[C@H](c4ccoc4)OC(=O)C4OC43[C@@]21C (stereo partly specified)
inactive: locus YAL013W, strain DEP1, hits give low values 1 | locus YAL021C, strain ccr4, hits give low values 0.98 | locus YAL026C, strain drs2, hits give low values 1 | locus YAL030W, strain snc1, hits give low values 1.01 | locus YBL061C, strain skt5, hits give low values 1.01 | locus YBR009C, strain hhf1, hits give low values 1 | locus YBR021W, strain FUR4, hits give low values 0.989 | locus YBR023C, strain chs3, hits give low values 1 | locus YBR171W, strain sec66, hits give low values 0.986 | locus YBR229C, strain ROT2, hits give low values 0.996 | locus YBR231C, strain swc5, hits give low values 0.993 | locus YBR279W, strain paf1, hits give low values 1.01 | locus YCL011C, strain gbp2, hits give low values 0.984 | locus YCL016C, strain dcc1, hits give low values 1.01 | locus YCL029C, strain bik1, hits give low values 0.984 | locus YCL061C, strain MRC1, hits give low values 1.02 | locus YCL069W, strain vba3, hits give low values 0.99 | locus YCR088W, strain abp1, hits give low values 0.991 | locus YDL005C, strain med2, hits give low values 0.994 | locus YDL035C, strain GPR1, hits give low values 1.03 | locus YDL040C, strain nat1, hits give low values 0.986 | locus YDL074C, strain BRE1, hits give low values 0.994 | locus YDL101C, strain DUN1, hits give low values 0.984 | locus YDL185W, strain tfp1, hits give low values 0.981 | locus YDL192W, strain arf1, hits give low values 0.993 | locus YDR001C, strain nth1, hits give low values 0.998 | locus YDR069C, strain doa4, hits give low values 1.01 | locus YDR101C, strain arx1, hits give low values 0.991 | locus YDR137W, strain rgp1, hits give low values 1.05 | locus YDR159W, strain sac3, hits give low values 1.02 | locus YDR162C, strain NBP2, hits give low values 1.02 | locus YDR195W, strain ref2 0.941 | locus YDR297W, strain sur2, hits give low values 1 | locus YDR318W, strain mcm21, hits give low values 0.993 | locus YDR334W, strain swr1, hits give low values 0.986 | locus YDR335W, strain msn5, hits give low values 0.987 | locus YDR388W, hits give low values 0.98 | locus YDR392W, strain spt3, hits give low values 0.991 | locus YDR502C, strain sam2, hits give low values 0.973 | locus YEL003W, strain gim4, hits give low values 0.995 | locus YEL037C, strain rad23, hits give low values 0.984 | locus YEL061C, strain CIN8 (second series), hits give low values 0.987 | locus YEL061C, strain CIN8, hits give low values 1.01 | locus YER015W, strain faa2, hits give low values 1 | locus YER016W, strain bim1, hits give low values 1 | locus YER110C, hits give low values 0.978 | locus YER111C, strain swi4, hits give low values 0.987 | locus YER155C, strain BEM2 (second series), hits give low values 1.02 | locus YER155C, strain BEM2, hits give low values 0.988 | locus YER167W, strain BCK2, hits give low values 1 | locus YFR010W, strain ubp6, hits give low values 0.979 | locus YGL078C, strain dbp3, hits give low values 0.994 | locus YGL086W, strain mad1, hits give low values 0.985 | locus YGL167C, strain pmr1, hits give low values 1.01 | locus YGL173C, strain kem1, hits give low values 1.01 | locus YGL227W, strain vid30, hits give low values 0.994 | locus YGL240W, strain doc1, hits give low values 0.984 | locus YGL248W, strain PDE1, hits give low values 0.988 | locus YGL253W, strain hxk2, hits give low values 0.966 | locus YGR135W, strain pre9, hits give low values 0.973 | locus YGR229C, strain SMI1, hits give low values 1.02 | locus YGR252W, strain gcn5, hits give low values 0.952 | locus YHR013C, strain ard1, hits give low values 0.994 | locus YHR027C, strain rpn1, hits give low values 1.01 | locus YHR079C, strain IRE1 (second series), hits give low values 0.99 | locus YHR094C, strain hxt1, hits give low values 0.983 | locus YHR129C, strain ARP1, hits give low values 0.997 | locus YHR142W, strain chs7, hits give low values 0.991 | locus YHR200W, strain rpn10, hits give low values 0.975 | locus YIL066C, strain RNR3, hits give low values 1 | locus YIL073C, strain SPO22, hits give low values 1 | locus YIL125W, strain kgd1, hits give low values 0.989 | locus YIR030C, strain dcg1, hits give low values 0.987 | locus YJL092W, strain hpr5, hits give low values 0.985 | locus YJL095W, strain BCK1 (second series), hits give low values 1 | locus YJL095W, strain BCK1, hits give low values 0.988 | locus YJL115W, strain asf1, hits give low values 0.994 | locus YJL129C, strain trk1, hits give low values 0.996 | locus YJL134W, strain LCB3, hits give low values 0.998 | locus YJL154C, strain vps35, hits give low values 1 | locus YJL164C, strain tpk1, hits give low values 1.01 | locus YJL166W, strain qcr8, hits give low values 1.02 | locus YJL168C, strain set2, hits give low values 0.988 | locus YJL187C, strain SWE1 (second series), hits give low values 0.977 | locus YJL187C, strain SWE1, hits give low values 1 | locus YJR043C, strain POL32, hits give low values 1.02 | locus YKL009W, strain mrt4, hits give low values 1.01 | locus YKL068W, hits give low values 0.992 | locus YKL085W, strain MDH1 (second series), hits give low values 1 | locus YKL085W, strain MDH1, hits give low values 1 | locus YKL160W, strain elf1, hits give low values 1.02 | locus YKL190W, strain CNB1, hits give low values 1.01 | locus YKR001C, strain vps1, hits give low values 0.983 | locus YKR026C, strain gcn3, hits give low values 1 | locus YKR091W, strain srl3, hits give low values 1 | locus YLL001W, strain dnm1, hits give low values 1.03 | locus YLL026W, hits give low values 1.01 | locus YLL041C, strain sdh2, hits give low values 0.993 | locus YLR027C, strain aat2, hits give low values 1.01 | locus YLR039C, strain RIC1, hits give low values 1.06 | locus YLR058C, strain SHM2, hits give low values 0.992 | locus YLR102C, strain apc9, hits give low values 0.987 | locus YLR221C, strain rsa3, hits give low values 1 | locus YLR258W, strain gsy2, hits give low values 0.996 | locus YLR262C, strain YPT6 (second series), hits give low values 1.03 | locus YLR262C, strain YPT6, hits give low values 1.1 | locus YLR268W, strain sec22, hits give low values 0.994 | locus YLR320W, strain mms22, hits give low values 1.01 | locus YLR342W, strain FKS1 (second series), hits give low values 1.05 | locus YLR342W, strain FKS1, hits give low values 1.01 | locus YLR357W, strain rsc2, hits give low values 0.97 | locus YLR370C, strain arc18, hits give low values 0.983 | locus YLR371W, strain rom2, hits give low values 0.992 | locus YLR384C, strain iki3, hits give low values 0.997 | locus YLR418C, strain cdc73, hits give low values 0.956 | locus YML016C, strain PPZ1, hits give low values 0.999 | locus YML032C, strain rad52, hits give low values 0.986 | locus YML120C, strain ndi1, hits give low values 1 | locus YML124C, strain tub3, hits give low values 0.994 | locus YMR058W, strain fet3, hits give low values 0.999 | locus YMR078C, strain ctf18, hits give low values 1 | locus YMR125W, strain sto1, hits give low values 0.987 | locus YMR129W, hits give low values 1.01 | locus YMR205C, strain PFK2, hits give low values 1.04 | locus YMR223W, strain ubp8, hits give low values 0.996 | locus YMR231W, strain pep5, hits give low values 0.97 | locus YMR307W, strain GAS1, hits give low values 1.07 | locus YNL067W, strain RPL9B, hits give low values 0.987 | locus YNL071W, strain lat1, hits give low values 0.993 | locus YNL209W, strain ssb2, hits give low values 1.01 | locus YNL233W, strain BNI4, hits give low values 1 | locus YNL248C, strain rpa49, hits give low values 0.996 | locus YNL250W, strain rad50, hits give low values 0.978 | locus YNL271C, strain bni1, hits give low values 0.97 | locus YNL298W, strain CLA4, hits give low values 0.996 | locus YNL307C, strain MCK1, hits give low values 0.986 | locus YNL322C, strain KRE1 (second series), hits give low values 0.99 | locus YNR049C, strain mso1, hits give low values 1 | locus YNR052C, strain pop2, hits give low values 0.966 | locus YOL006C, strain TOP1, hits give low values 1.05 | locus YOL012C, strain htz1 0.864 | locus YOL147C, strain pex11, hits give low values 0.982 | locus YOR001W, strain rrp6, hits give low values 0.973 | locus YOR061W, strain CKA2, hits give low values 0.998 | locus YOR069W, strain VPS5, hits give low values 0.99 | locus YOR070C, strain gyp1, hits give low values 1 | locus YOR080W, strain dia2, hits give low values 1 | locus YOR083W, strain WHI5, hits give low values 1.02 | locus YOR106W, strain vam3, hits give low values 1.01 | locus YOR136W, strain idh2, hits give low values 0.993 | locus YOR144C, strain elg1, hits give low values 0.988 | locus YOR184W, strain ser1, hits give low values 1.02 | locus YOR265W, strain rbl2, hits give low values 0.996 | locus YOR270C, strain vph1, hits give low values 1.02 | locus YOR290C, strain snf2, hits give low values 0.981 | locus YOR316C, strain cot1, hits give low values 0.984 | locus YPL051W, strain arl3, hits give low values 1.02 | locus YPL055C, strain LGE1, hits give low values 1.02 | locus YPL078C, strain atp4, hits give low values 1.02 | locus YPL106C, strain sse1, hits give low values 0.996 | locus YPL240C, strain hsp82, hits give low values 0.999 | locus YPR119W, strain clb2, hits give low values 0.981 | locus YPR141C, strain kar3, hits give low values 0.996 | locus YPR163C, strain tif3, hits give low values 0.975 | locus YPR167C, strain met16, hits give low values 0.985 | strain wtn01, hits give low values 1
